Laboratory results reported in PubChem BioAssay (NCATS).
Inconclusive results are not listed. Entries that show only a call come without a potency. The source made the active and inactive calls. Calls come from the whole dose curve; as a rule, active = well fitted curve in the direction sought with a large enough effect; inconclusive = small, poorly fitted or top-dose-only effect, or another doubt; inactive = no such curve, though single readings can be large; an effect the other way counts as inactive or inconclusive.

Columns and labels:
[1] = qHTS for inhibitors of adenylyl cyclases using a fission yeast platform: a pilot screen against the NCATS LOPAC library (AID 1347410)
In short: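 S. pombe CHP2027 (AC9-GNAS-PDE4D2) carrying a PKA-repressed fbp1-GFP reporter was exposed to LOPAC compounds (final up to 57 µM) for 18 h at 30C in the dark, in EMM with histidine, lysine and uracil; GFP gain-of-signal read by laser scanning cytometry.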

[2] = Validation qHTS assay for inhibitors of Activation Induced Cytidine Deaminase (AID): UDG Counterscreen signal (AID 1347427)
In short: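 Fluorescence at 560 nm excitation, 665 nm emission reports UDG signal after 250 mM NaOH (2x) addition and 30 min. Enzymes (AID 1 uM, UDG 2 U/mL, at 4/3x) preincubated 10 min with compound, then 4 h with 4x 250 nM DJC20/DJC23 substrate at room temperature.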

[3] = qHTS to identify inhibitors of the type 1 interferon - major histocompatibility complex class I in skeletal muscle: primary screen against the NCATS Mechanism Interrogation Plate v5.0 (MIPE) Libary (AID 1347411); note: nearly all actives have a fitted effect of over 65% in size
In short: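 Luminescence from CRISPR HiBit-tagged endogenous HLA-B in human myoblasts reported MHC class I level after 24 h of IFN-beta (4 ng/ml) plus compound. Compounds ran as 11-point 1:3 series, top 46 uM final.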

For `CC(C)(CO)Cc1cc(C(C)(C)C)c(O)c(C(C)(C)C)c1`, the outcome [1] was “inactive” and the Potency [2] was “inactive”.
In the case of `CCCCOC(=O)NS(=O)(=O)c1sc(CC(C)C)cc1-c1ccc(Cn2c(CC)nc3c(C)cc(C)nc32)cc1`, the outcome [1] is reported as “inactive” and the Potency [2] is reported as “inactive”.
In the case of `CCCc1c(OCCCOc2ccc(OCC(=O)O)cc2)ccc(C(C)=O)c1O`, the outcome [3] is reported as “inactive” and the Potency [2] is reported as “inactive”.
With `OC1(c2ccc(Cl)cc2)CCN(Cc2c[nH]c3ccccc23)CC1` the outcome [1] was “inactive” and the Potency [2] was “inactive”.
With `CC[n+]1c(/C=C/C=C2/N(C)c3ccccc3C2(C)C)sc2ccccc21` the outcome [1] was “inactive” and the Potency [2] was “inactive”.
In the case of `CC(N)(Cc1ccc(O)cc1)C(=O)O` (configuration not stated), the outcome [1] is reported as “inactive” and the Potency [2] is reported as “inactive”.
